Laboratory results taken from the supplement of paper PMC6555819.

Tests used:
Test in all cases: PBM binding z-score (relative to random genomic background probes); higher = stronger binding; sequences stand for … in GC…GCGATTGACAGCGTAGAATGAAGG
[1] = tested on: FXR:RXRa (NR concentration 270 nM, RXRa partner concentration 90 nM)
Procedure, shortened: (§1)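 Ligand-free nuclear receptor dimers were applied to custom Agilent 4×180K protein-binding microarrays whose double-stranded probes carried direct-repeat seeds, single-nucleotide variants, half-site ablations and random human genomic background sequences in 34-nt variable regions. Incubation lasted 1 h. Binding z-scores were computed against the random background probes from regression-normalized fluorescence.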

[2] = tested on: LXRa:RXRa (NR concentration 270 nM, RXRa partner concentration 90 nM)
Procedure, shortened: as §1

[3] = tested on: LXRa homodimer (NR concentration 270 nM)
Procedure, shortened: as §1

[4] = tested on: LXRb:RXRa (NR concentration 270 nM, RXRa partner concentration 90 nM)
Procedure, shortened: as §1

[5] = tested on: LXRb homodimer (NR concentration 270 nM)
Procedure, shortened: as §1

[6] = tested on: PPARa:RXRa (NR concentration 270 nM, RXRa partner concentration 90 nM)
Procedure, shortened: as §1

[7] = tested on: PPARg:RXRa (NR concentration 180 nM, RXRa partner concentration 90 nM)
Procedure, shortened: as §1

[8] = tested on: PPARg:RXRa 270nM:90nM, anti-RXR (NR concentration 270 nM, RXRa partner concentration 90 nM)
Procedure, shortened: as §1

[9] = tested on: PPARg:RXRa 30nM:10nM, anti-RXR (NR concentration 30 nM, RXRa partner concentration 10 nM)
Procedure, shortened: as §1

[10] = tested on: PPARg:RXRa 90nM:30nM, anti-RXR (NR concentration 90 nM, RXRa partner concentration 30 nM)
Procedure, shortened: as §1

TCGGGTAGGTTACCAATGGGGCATTCAGCTTTCT
PBM binding z-score [1]: 0.661
PBM binding z-score [2]: 1.91
PBM binding z-score [3]: 0.192
PBM binding z-score [4]: 1.61
PBM binding z-score [5]: 0.113
PBM binding z-score [6]: 1.22
PBM binding z-score [7]: 0.0871
PBM binding z-score [8]: 1.31
PBM binding z-score [9]: 1.96
PBM binding z-score [10]: 1.63

ATCGAAAGGTCGAAGGTGAGTGTACCCACCCGAA
PBM binding z-score [1]: 4.5
PBM binding z-score [2]: 3.39
PBM binding z-score [3]: 0.164
PBM binding z-score [4]: 2.8
PBM binding z-score [5]: 0.755
PBM binding z-score [6]: 4.8
PBM binding z-score [7]: 4.86
PBM binding z-score [8]: 4.69
PBM binding z-score [9]: 2.15
PBM binding z-score [10]: 3.8

CGAACTAGGGCATTGACAGGACAGTGAATAGTAA
PBM binding z-score [1]: 0.151
PBM binding z-score [2]: 0.0251
PBM binding z-score [3]: 0.031
PBM binding z-score [4]: -0.0451
PBM binding z-score [5]: -0.654
PBM binding z-score [6]: 2.23
PBM binding z-score [7]: 3.32
PBM binding z-score [8]: 2.68
PBM binding z-score [9]: 0.522
PBM binding z-score [10]: 1.83

ACAGACAGGTGATGATGGTAACTCAGGCTATCAT
PBM binding z-score [1]: 0.142
PBM binding z-score [2]: -0.0671
PBM binding z-score [3]: -0.0719
PBM binding z-score [4]: -0.166
PBM binding z-score [5]: -0.2
PBM binding z-score [6]: -0.0535
PBM binding z-score [7]: 0.679
PBM binding z-score [8]: -0.301
PBM binding z-score [9]: 0.191
PBM binding z-score [10]: 0.135

GCTAGCAGGCCAGTTGGGTCACTCAATGACGGGC
PBM binding z-score [1]: -0.488
PBM binding z-score [2]: -0.319
PBM binding z-score [3]: -0.976
PBM binding z-score [4]: -0.381
PBM binding z-score [5]: -1.51
PBM binding z-score [6]: 0.54
PBM binding z-score [7]: 0.164
PBM binding z-score [8]: 0.0245
PBM binding z-score [9]: -0.726
PBM binding z-score [10]: -0.378

ATCTCTAAGTAAAGATAGTTCAGTGAATGCAAAT
PBM binding z-score [1]: 0.825
PBM binding z-score [2]: 1.03
PBM binding z-score [3]: 0.571
PBM binding z-score [4]: 0.658
PBM binding z-score [5]: 0.588
PBM binding z-score [6]: 0.429
PBM binding z-score [7]: 0.449
PBM binding z-score [8]: 0.18
PBM binding z-score [9]: 0.359
PBM binding z-score [10]: 0.14

CCTACTGGGCCACGAAAGGTCATTCATTCAGTGA
PBM binding z-score [1]: 3.89
PBM binding z-score [2]: 5.43
PBM binding z-score [3]: 6.05
PBM binding z-score [4]: 4.47
PBM binding z-score [5]: 0.659
PBM binding z-score [6]: 4.73
PBM binding z-score [7]: 4.8
PBM binding z-score [8]: 5.02
PBM binding z-score [9]: 1.88
PBM binding z-score [10]: 4.42

GCTTGTAGATCAAGGTTAAGATAGACTAAGCTAA
PBM binding z-score [1]: 0.296
PBM binding z-score [2]: 1.56
PBM binding z-score [3]: -0.0877
PBM binding z-score [4]: 0.529
PBM binding z-score [5]: -0.803
PBM binding z-score [6]: 1.66
PBM binding z-score [7]: 1.17
PBM binding z-score [8]: 2.1
PBM binding z-score [9]: 0.465
PBM binding z-score [10]: 1.81

ATATGGAGGTTATCGGGTCATTCAGTTTGCGCAT
PBM binding z-score [1]: 4.63
PBM binding z-score [2]: 4.39
PBM binding z-score [3]: 2.28
PBM binding z-score [4]: 3.8
PBM binding z-score [5]: 1.41
PBM binding z-score [6]: 4.84
PBM binding z-score [7]: 5.29
PBM binding z-score [8]: 5
PBM binding z-score [9]: 2.08
PBM binding z-score [10]: 3.73

CCTCGGATGACAACAGGAGGTCAGAGCTGCCAGA
PBM binding z-score [1]: 0.859
PBM binding z-score [2]: 1.83
PBM binding z-score [3]: 1.84
PBM binding z-score [4]: 1.53
PBM binding z-score [5]: -0.0301
PBM binding z-score [6]: 1.91
PBM binding z-score [7]: 0.547
PBM binding z-score [8]: 0.588
PBM binding z-score [9]: -0.476
PBM binding z-score [10]: 0.0996

TCTAGTTGGTCACGGTGGTCACACACGACGGGTA
PBM binding z-score [1]: -0.0806
PBM binding z-score [2]: 0.249
PBM binding z-score [3]: -0.00168
PBM binding z-score [4]: 0.395
PBM binding z-score [5]: 0.0154
PBM binding z-score [6]: 1
PBM binding z-score [7]: 1.15
PBM binding z-score [8]: 2.15
PBM binding z-score [9]: 3.17
PBM binding z-score [10]: 2.47

CCTTACGGGTCATTGACAGGTTATAGCATTTGGA
PBM binding z-score [1]: 5.92
PBM binding z-score [2]: 4.79
PBM binding z-score [3]: 1.1
PBM binding z-score [4]: 3.85
PBM binding z-score [5]: 0.271
PBM binding z-score [6]: 5.27
PBM binding z-score [7]: 3.6
PBM binding z-score [8]: 4.06
PBM binding z-score [9]: 1.55
PBM binding z-score [10]: 2.75

TCTTGTAGATCAACAGGAGGTTAAAAAAGATCGA
PBM binding z-score [1]: 0.243
PBM binding z-score [2]: 2
PBM binding z-score [3]: 0.321
PBM binding z-score [4]: 1.34
PBM binding z-score [5]: -0.17
PBM binding z-score [6]: 1.54
PBM binding z-score [7]: 0.116
PBM binding z-score [8]: 1.59
PBM binding z-score [9]: 2.66
PBM binding z-score [10]: 2.31

TCTTGTAGATCAAGCAGGTTATGAAAGCCTGAGT
PBM binding z-score [1]: 0.147
PBM binding z-score [2]: 0.219
PBM binding z-score [3]: -0.495
PBM binding z-score [4]: 0.124
PBM binding z-score [5]: -0.429
PBM binding z-score [6]: 0.732
PBM binding z-score [7]: -0.162
PBM binding z-score [8]: 1.27
PBM binding z-score [9]: 2.34
PBM binding z-score [10]: 1.89

AGCGAAAGGTCGTGAGGTGAGTATACAGAAAGGC
PBM binding z-score [1]: 5.99
PBM binding z-score [2]: 3.84
PBM binding z-score [3]: -0.142
PBM binding z-score [4]: 3.17
PBM binding z-score [5]: -0.2
PBM binding z-score [6]: 5.26
PBM binding z-score [7]: 4.55
PBM binding z-score [8]: 4.97
PBM binding z-score [9]: 1.84
PBM binding z-score [10]: 3.25

CGTCCAAGGTCAAAGGTCAGTTAAGAGATGACGG
PBM binding z-score [1]: 8.43
PBM binding z-score [2]: 6.95
PBM binding z-score [3]: 4.02
PBM binding z-score [4]: 6.65
PBM binding z-score [5]: 2.51
PBM binding z-score [6]: 7.44
PBM binding z-score [7]: 10.5
PBM binding z-score [8]: 8.31
PBM binding z-score [9]: 7.4
PBM binding z-score [10]: 9.07

AGTCAAAGTTCATCTAGGTAATGTAAGATATGCT
PBM binding z-score [1]: 6.48
PBM binding z-score [2]: 6.26
PBM binding z-score [3]: 5.38
PBM binding z-score [4]: 4.07
PBM binding z-score [5]: 1.98
PBM binding z-score [6]: 4.95
PBM binding z-score [7]: 6.59
PBM binding z-score [8]: 6.48
PBM binding z-score [9]: 3.67
PBM binding z-score [10]: 5.42

ACCATTAGTTGAGACGAGGGCAACCGATAGGTTG
PBM binding z-score [1]: 0.428
PBM binding z-score [2]: 0.177
PBM binding z-score [3]: 3.5e-05
PBM binding z-score [4]: 0.214
PBM binding z-score [5]: -0.155
PBM binding z-score [6]: 0.553
PBM binding z-score [7]: 0.56
PBM binding z-score [8]: -0.0707
PBM binding z-score [9]: 0.0624
PBM binding z-score [10]: -0.228

CCTTACGGGTCGCTCCAGGTTATAGCATCGGAGT
PBM binding z-score [1]: 1.38
PBM binding z-score [2]: 2.13
PBM binding z-score [3]: -0.172
PBM binding z-score [4]: 0.57
PBM binding z-score [5]: -0.524
PBM binding z-score [6]: 1.24
PBM binding z-score [7]: 0.136
PBM binding z-score [8]: 0.211
PBM binding z-score [9]: -0.551
PBM binding z-score [10]: -0.391

CCGACTGGGGCAGAAAGGTTAACATACCATCCGG
PBM binding z-score [1]: 0.257
PBM binding z-score [2]: 0.795
PBM binding z-score [3]: 0.102
PBM binding z-score [4]: 1.32
PBM binding z-score [5]: -1.1
PBM binding z-score [6]: 2.45
PBM binding z-score [7]: 1.92
PBM binding z-score [8]: 2.76
PBM binding z-score [9]: 1.1
PBM binding z-score [10]: 2.38

CTCGAAAGGTCGGTTGAGGTGCGTATACGGATAA
PBM binding z-score [1]: 2.39
PBM binding z-score [2]: 1.39
PBM binding z-score [3]: -0.235
PBM binding z-score [4]: 1.24
PBM binding z-score [5]: -0.239
PBM binding z-score [6]: 2.3
PBM binding z-score [7]: 0.2
PBM binding z-score [8]: 0.942
PBM binding z-score [9]: 0.258
PBM binding z-score [10]: 0.457

AGAACGAGGGCCCGCTGAGTTGATAGCAGAGTAG
PBM binding z-score [1]: -0.807
PBM binding z-score [2]: -1.1
PBM binding z-score [3]: -0.871
PBM binding z-score [4]: -1.53
PBM binding z-score [5]: -1.19
PBM binding z-score [6]: -1.78
PBM binding z-score [7]: -0.00223
PBM binding z-score [8]: -1.4
PBM binding z-score [9]: -0.848
PBM binding z-score [10]: -1.55

AATACAGGGTCACTAGGCCAGATTAGGTACGAAT
PBM binding z-score [1]: 6.03
PBM binding z-score [2]: 5.16
PBM binding z-score [3]: 1.09
PBM binding z-score [4]: 4.11
PBM binding z-score [5]: 1.11
PBM binding z-score [6]: 5.92
PBM binding z-score [7]: 7.81
PBM binding z-score [8]: 6.39
PBM binding z-score [9]: 3.62
PBM binding z-score [10]: 5.04
